Assay results taken from PubChem BioAssay AID493231 (Broad Institute, 2011).
Entries with a potency or affinity are not part of this list. Activity calls are given as the source filed them. No rule for the calls is given here.

Molecular target: Acyl-homoserine lactone acylase PvdQ (Pseudomonas aeruginosa (strain ATCC 15692 / DSM 22644 / CIP 104116 / JCM 14847 / LMG 12228 / 1C / PRS 101 / PAO1)) (UniProt Q9I194)
Assay: PvdQ acylase enzyme activity blockers – biochemical, fluorescence, plate reader and imaging, cherry-picks, dose response (AID 493231);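 also: more negative values mean stronger inhibition of the acylase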
Conditions: purified PvdQ acylase, fluorogenic substrate; series mostly up to 10 µM

Chain of Acyl-homoserine lactone acylase PvdQ (Pseudomonas aeruginosa (strain ATCC 15692 / DSM 22644 / CIP 104116 / JCM 14847 / LMG 12228 / 1C / PRS 101 / PAO1)) (Q9I194 whole entry, looked up): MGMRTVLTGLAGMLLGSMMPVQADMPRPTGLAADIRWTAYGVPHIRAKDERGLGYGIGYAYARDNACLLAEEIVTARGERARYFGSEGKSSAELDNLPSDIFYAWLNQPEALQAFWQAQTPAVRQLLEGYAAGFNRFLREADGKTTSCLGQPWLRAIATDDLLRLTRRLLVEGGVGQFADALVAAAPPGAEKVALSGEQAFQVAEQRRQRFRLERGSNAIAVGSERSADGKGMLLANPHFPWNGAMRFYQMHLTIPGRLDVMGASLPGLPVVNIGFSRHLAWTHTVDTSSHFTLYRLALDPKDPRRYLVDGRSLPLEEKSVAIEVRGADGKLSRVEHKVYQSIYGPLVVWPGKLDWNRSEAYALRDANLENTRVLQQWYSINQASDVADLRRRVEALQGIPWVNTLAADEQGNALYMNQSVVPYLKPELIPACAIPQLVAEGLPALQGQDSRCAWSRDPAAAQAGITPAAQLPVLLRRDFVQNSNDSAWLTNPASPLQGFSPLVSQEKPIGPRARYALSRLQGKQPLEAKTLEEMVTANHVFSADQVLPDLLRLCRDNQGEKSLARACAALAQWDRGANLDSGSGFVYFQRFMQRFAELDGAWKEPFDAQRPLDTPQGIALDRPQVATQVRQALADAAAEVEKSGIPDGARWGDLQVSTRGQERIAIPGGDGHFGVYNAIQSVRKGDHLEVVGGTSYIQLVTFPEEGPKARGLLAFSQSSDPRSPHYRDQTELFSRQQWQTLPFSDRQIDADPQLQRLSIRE

outcome, inactive:
CN1C=CC=C/C1=C1\SC(=S)N(Cc2ccccc2)C1=O
Cc1cc(C(=O)Nc2ccc(F)c(Cl)c2)on1
O=C(Nc1cccc(Br)c1)c1ccc2c(c1)SC1=NS(=O)(=O)CCN12
N#Cc1cc([N+](=O)[O-])ccc1Oc1cccc(/C=N/NC(=O)c2cccc(Cl)c2)c1
Cc1ccc(S(=O)(=O)NCc2ccccn2)cc1C
Cc1cc(NCCCn2ccnc2)n2nc(-c3ccc(Cl)cc3)cc2n1
CSCCC(NC(=O)c1ccc([N+](=O)[O-])cc1Cl)C(=O)OCC(=O)N(C)C (stereo unspecified)
c1ccc(-c2cnc(C3CCCCC3)o2)cc1
O=C(O)CC1S/C(=N/N=C/C=C/c2ccccc2)NC1=O (stereo unspecified)
NC(=O)c1oc2ccccc2c1NC(=O)Cc1ccccc1
c1ccc2sc(-c3ccc4c(c3)OCO4)nc2c1
O=c1oc(-c2ccc(F)cc2)nc2ccsc12
CC(C)[N+]1=C2C=CC=CC=C2SC12C([N+](=O)[O-])=CC(=[N+]([O-])[O-])C=C2[N+](=O)[O-] (stereo unspecified)
Cc1nn(S(=O)(=O)c2ccccc2)c(C)c1S(=O)(=O)N1CCOCC1
CC(NC(=O)C1CCCN(C(=O)c2ccc(Cl)cc2)C1)c1cccc(C(F)(F)F)c1 (stereo unspecified)
OC(CN1CCOCC1)Cn1c(-c2cccc(Cl)c2)nc2ccccc21 (stereo unspecified)
Cc1ccc(SCC(=O)Nc2ccc(F)cc2[N+](=O)[O-])cc1C
COC(=O)c1sccc1N/N=C/c1ccc(OC)c(OC)c1OC
O=c1[nH]c(C2CCN(S(=O)(=O)c3ccc(C(F)(F)F)cc3)CC2)nc2c1nnn2Cc1ccc(F)cc1
COc1ccc(-c2cc3ccccc3cn2)cc1
COc1ccc(CCNC(=O)/C(C#N)=C/c2ccc(OCC(=O)NCC3CCCO3)cc2)cc1OC (stereo unspecified)
COc1ccccc1N(CC(O)Cn1ccnc1C)S(=O)(=O)c1ccccc1 (stereo unspecified)
COc1ccc(-c2onc3ccc(Br)cc23)cc1
CCOC(=O)c1ccc(Nc2ncccc2[N+](=O)[O-])cc1
CC[N+](CC)(CC)C/C=C/CN1CCCCC1
Cc1nc2ccc(S(=O)(=O)Nc3ccc(-c4nc5cccnc5s4)cc3)cc2s1
Cc1cc(=O)[nH]c(SCC(=O)Nc2ccc(Br)cn2)n1
CC1CC(Nc2ccccc2)c2ccccc2N1C(=O)c1ccco1 (stereo unspecified)
COc1ccc(NC(=O)C2CCCN(C(=O)NC3CCCCC3)C2)cc1OC (stereo unspecified)
COCCCNC(=O)c1cc(S(=O)(=O)NCCCN2CCCC2=O)ccc1Cl
Cc1ccc2nc(-c3ccc(NS(=O)(=O)c4ccc(F)cc4)cc3)sc2c1
CC(C)(C)OC(=O)N(CCc1ccccc1)Cc1ccccc1OCc1cccc(NC(=O)C2CC2)c1
Cc1ccc(C(=O)/C=C/Nc2cccc([N+](=O)[O-])c2)o1
CCN(c1ccc(NC(=O)CCNC(=O)c2ccco2)cc1)C(C)C
Cn1cccc1Cc1nnc(SCC(=O)N2CCN(c3ccccc3)CC2)n1-c1ccc(F)cc1
O=C(COc1ccccc1)OCC(=O)c1ccc(S(=O)(=O)N2CCCCC2)cc1
